Laboratory results: PubChem BioAssay AID1159580 (chemical genetic matrix, 2015)
The campaign covered roughly 5,500 compounds. About 2,000 (36%) were called active. Inconclusive results (about 18%) are left out. Rule as the data show it: active = normalized growth mostly below about 0.91 (no sharp cut-off); inconclusive = no clear call, values can overlap the other calls; inactive = mostly above about 0.92. This is one part of the list.

Assay: chemical genetic growth profiling, strain panel (AID 1159580);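 also: tested at 20 µM; growth read once vehicle control cultures reached saturation at 30 °C; 1 = growth at the plate median or of vehicle wells; lower values mean less growth of the strain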
Settings: growth OD

Measured: normalized growth

C[C@@H]1CC[C@@]2(OC1)O[C@H]1CC3C4CC[C@H]5C[C@@H](O)CC[C@]5(C)C4CC[C@]3(C)[C@H]1[C@@H]2C (stereo not given in full)
inactive: S. cerevisiae deletion strains, locus YJR066W, strain TOR1, stronger effect = lower value 0.945 | S. cerevisiae deletion strains, locus YJR075W, strain HOC1, stronger effect = lower value 0.981 | S. cerevisiae deletion strains, locus YKL009W, strain mrt4, stronger effect = lower value 0.991 | S. cerevisiae deletion strains, locus YKL068W, stronger effect = lower value 0.981 | S. cerevisiae deletion strains, locus YKL085W, strain MDH1 (second series), stronger effect = lower value 0.977 | S. cerevisiae deletion strains, locus YKL085W, strain MDH1, stronger effect = lower value 0.977 | S. cerevisiae deletion strains, locus YKL160W, strain elf1, stronger effect = lower value 0.996 | S. cerevisiae deletion strains, locus YKR001C, strain vps1, stronger effect = lower value 0.987 | S. cerevisiae deletion strains, locus YKR026C, strain gcn3, stronger effect = lower value 0.984 | S. cerevisiae deletion strains, locus YKR091W, strain srl3, stronger effect = lower value 0.986 | S. cerevisiae deletion strains, locus YLL001W, strain dnm1, stronger effect = lower value 1 | S. cerevisiae deletion strains, locus YLL026W, stronger effect = lower value 0.988 | S. cerevisiae deletion strains, locus YLL041C, strain sdh2, stronger effect = lower value 1 | S. cerevisiae deletion strains, locus YLR027C, strain aat2, stronger effect = lower value 0.988 | S. cerevisiae deletion strains, locus YLR039C, strain RIC1, stronger effect = lower value 1.01 | S. cerevisiae deletion strains, locus YLR058C, strain SHM2, stronger effect = lower value 0.991 | S. cerevisiae deletion strains, locus YLR102C, strain apc9, stronger effect = lower value 0.977 | S. cerevisiae deletion strains, locus YLR113W, strain HOG1, stronger effect = lower value 0.999 | S. cerevisiae deletion strains, locus YLR221C, strain rsa3, stronger effect = lower value 1.02 | S. cerevisiae deletion strains, locus YLR258W, strain gsy2, stronger effect = lower value 1 | S. cerevisiae deletion strains, locus YLR262C, strain YPT6 (second series), stronger effect = lower value 1.02 | S. cerevisiae deletion strains, locus YLR268W, strain sec22, stronger effect = lower value 1 | S. cerevisiae deletion strains, locus YLR320W, strain mms22, stronger effect = lower value 0.99 | S. cerevisiae deletion strains, locus YLR342W, strain FKS1, stronger effect = lower value 0.976 | S. cerevisiae deletion strains, locus YLR357W, strain rsc2, stronger effect = lower value 0.973 | S. cerevisiae deletion strains, locus YLR370C, strain arc18, stronger effect = lower value 0.997 | S. cerevisiae deletion strains, locus YLR371W, strain rom2, stronger effect = lower value 0.979 | S. cerevisiae deletion strains, locus YLR384C, strain iki3, stronger effect = lower value 0.993 | S. cerevisiae deletion strains, locus YLR418C, strain cdc73, stronger effect = lower value 0.973 | S. cerevisiae deletion strains, locus YML016C, strain PPZ1, stronger effect = lower value 1 | S. cerevisiae deletion strains, locus YML032C, strain rad52, stronger effect = lower value 0.997 | S. cerevisiae deletion strains, locus YML120C, strain ndi1, stronger effect = lower value 1.01 | S. cerevisiae deletion strains, locus YML124C, strain tub3, stronger effect = lower value 0.983 | S. cerevisiae deletion strains, locus YMR058W, strain fet3, stronger effect = lower value 0.996 | S. cerevisiae deletion strains, locus YMR078C, strain ctf18, stronger effect = lower value 0.969 | S. cerevisiae deletion strains, locus YMR125W, strain sto1, stronger effect = lower value 0.984 | S. cerevisiae deletion strains, locus YMR129W, stronger effect = lower value 0.987 | S. cerevisiae deletion strains, locus YMR205C, strain PFK2, stronger effect = lower value 1 | S. cerevisiae deletion strains, locus YMR223W, strain ubp8, stronger effect = lower value 0.979 | S. cerevisiae deletion strains, locus YMR231W, strain pep5, stronger effect = lower value 0.998 | S. cerevisiae deletion strains, locus YMR263W, strain SAP30, stronger effect = lower value 0.976 | S. cerevisiae deletion strains, locus YMR307W, strain GAS1, stronger effect = lower value 1.23 | S. cerevisiae deletion strains, locus YNL067W, strain RPL9B, stronger effect = lower value 0.974 | S. cerevisiae deletion strains, locus YNL071W, strain lat1, stronger effect = lower value 0.996 | S. cerevisiae deletion strains, locus YNL183C, strain NPR1, stronger effect = lower value 0.975 | S. cerevisiae deletion strains, locus YNL209W, strain ssb2, stronger effect = lower value 0.983 | S. cerevisiae deletion strains, locus YNL233W, strain BNI4, stronger effect = lower value 0.99 | S. cerevisiae deletion strains, locus YNL248C, strain rpa49, stronger effect = lower value 1 | S. cerevisiae deletion strains, locus YNL250W, strain rad50, stronger effect = lower value 0.955 | S. cerevisiae deletion strains, locus YNL271C, strain bni1, stronger effect = lower value 0.983 | S. cerevisiae deletion strains, locus YNL298W, strain CLA4, stronger effect = lower value 0.972 | S. cerevisiae deletion strains, locus YNL307C, strain MCK1, stronger effect = lower value 0.989 | S. cerevisiae deletion strains, locus YNL322C, strain KRE1 (second series), stronger effect = lower value 0.987 | S. cerevisiae deletion strains, locus YNL322C, strain KRE1, stronger effect = lower value 0.987 | S. cerevisiae deletion strains, locus YNR049C, strain mso1, stronger effect = lower value 0.983 | S. cerevisiae deletion strains, locus YNR052C, strain pop2, stronger effect = lower value 0.962 | S. cerevisiae deletion strains, locus YOL006C, strain TOP1, stronger effect = lower value 1.14 | S. cerevisiae deletion strains, locus YOL012C, strain htz1 0.991 | S. cerevisiae deletion strains, locus YOL147C, strain pex11, stronger effect = lower value 0.978 | S. cerevisiae deletion strains, locus YOR001W, strain rrp6, stronger effect = lower value 0.999 | S. cerevisiae deletion strains, locus YOR061W, strain CKA2, stronger effect = lower value 0.996 | S. cerevisiae deletion strains, locus YOR069W, strain VPS5, stronger effect = lower value 0.983 | S. cerevisiae deletion strains, locus YOR070C, strain gyp1, stronger effect = lower value 0.965 | S. cerevisiae deletion strains, locus YOR080W, strain dia2, stronger effect = lower value 0.996 | S. cerevisiae deletion strains, locus YOR083W, strain WHI5, stronger effect = lower value 0.992 | S. cerevisiae deletion strains, locus YOR106W, strain vam3, stronger effect = lower value 0.983 | S. cerevisiae deletion strains, locus YOR136W, strain idh2, stronger effect = lower value 0.992 | S. cerevisiae deletion strains, locus YOR144C, strain elg1, stronger effect = lower value 0.988 | S. cerevisiae deletion strains, locus YOR184W, strain ser1, stronger effect = lower value 1.03 | S. cerevisiae deletion strains, locus YOR231W, strain MKK1, stronger effect = lower value 0.998 | S. cerevisiae deletion strains, locus YOR265W, strain rbl2, stronger effect = lower value 0.995 | S. cerevisiae deletion strains, locus YOR270C, strain vph1, stronger effect = lower value 1.03 | S. cerevisiae deletion strains, locus YOR290C, strain snf2, stronger effect = lower value 1.01 | S. cerevisiae deletion strains, locus YOR316C, strain cot1, stronger effect = lower value 0.962 | S. cerevisiae deletion strains, locus YPL051W, strain arl3, stronger effect = lower value 0.997 | S. cerevisiae deletion strains, locus YPL078C, strain atp4, stronger effect = lower value 1 | S. cerevisiae deletion strains, locus YPL106C, strain sse1, stronger effect = lower value 0.972 | S. cerevisiae deletion strains, locus YPL240C, strain hsp82, stronger effect = lower value 0.977 | S. cerevisiae deletion strains, locus YPL256C, strain CLN2, stronger effect = lower value 0.999 | S. cerevisiae deletion strains, locus YPR119W, strain clb2, stronger effect = lower value 0.979 | S. cerevisiae deletion strains, locus YPR141C, strain kar3, stronger effect = lower value 0.951 | S. cerevisiae deletion strains, locus YPR163C, strain tif3, stronger effect = lower value 0.959 | S. cerevisiae deletion strains, locus YPR167C, strain met16, stronger effect = lower value 0.985 | S. cerevisiae deletion strains, strain wtn01, stronger effect = lower value 1.01 | S. cerevisiae strains, strain wild type, stronger effect = lower value 1.01
